Assay outcomes as filed in PubChem.
The full list was thinned out, with hits kept by preference.
Pf Dd2 inh – Plasmodium falciparum Dd2 growth inhibition; Potency, µM (top dose mostly 28.9 µM), for the others: top-dose activity, negative = inhibition, usual class: inhibitors; P. falciparum Dd2 growth, SYBR Green, 72 h; hit rate 4.3% among 120,000; AID 1347417; active means well fitted inhibition curve with a large enough effect;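 further: plate controls were DMSO vehicle for no effect and reference drug for full effect; nearly all actives have a fitted effect of over 65% in size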
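Infected erythrocytes (Dd2, 0.3% parasitemia, 2.5% hematocrit final) are added to compound in RPMI-1640/Albumax II medium, grown 72 h at 37C in low oxygen, then lysed with saponin/Triton-X containing SYBR Green and read by fluorescence.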
Active calls of the source: *; i = inactive; [ ] = another dose, or the depositor's remark. Potency means the concentration at half of the fitted maximal effect.

SMILES	Pf Dd2 inh
CCCC(=O)Nc1nc2c(s1)CC(C(C)(C)C)CC2 (stereo not given)	13µM*
O=C(CN1CC2CC(C1)[C@H]1CCCC(=O)N1C2)NCc1ccc(F)cc1 (stereo not given in full)	-2%
O=C(NCCc1ccccc1)c1ccc2c(c1)N(Cc1ccc(F)cc1)C(=O)c1ccccc1S2	2%
CCc1ccc(Cn2c(CNS(=O)(=O)c3ccc(C)c(C)c3)nc3cccnc32)cc1	-15%
c1ccc(-c2ccnc3nc(C4CCC4)nn23)cc1	-9%
Cc1ccc(C(=O)N(CC(C)C)CC2CN(C(=O)c3ccc4c(c3)OCO4)CCO2)cc1 (stereo not given)	i
O=C(CC1CCCN(c2cnn(CC3CC3)c(=O)c2)C1)NCc1cccs1 (stereo not given)	-23%
COCC(=O)Nc1ccc(-c2noc([C@@H]3CCCN3Cc3ccc(F)cc3)n2)cn1	-10%[44.1 µM]
O=C(NCCCN1CCN(c2ccc(F)cc2)CC1)Nc1ccccc1Cl	7.9µM*
COc1ccc(F)c(-c2nc(CN3CCN(S(N)(=O)=O)CC3)c(C)o2)c1	-1%
CC(C)NC(=O)C[C@@H]1O[C@H](CNS(C)(=O)=O)[C@@H](O)[C@H]1O	33%[44.1 µM]
Cc1cc(Nc2cccc(C(F)(F)F)c2)nc2ccc(NC(=O)c3cncc(Br)c3)cc12	0.18µM*
CN1CCN(CC(=O)N2CCCC(c3ccc(Cl)cc3)C2)C1=O (stereo not given)	4%
COc1ccccc1CNC(=O)c1ccc2c(c1)C(O)CCCCCN2C (stereo not given)	i
CCCCn1cc(S(=O)(=O)c2ccc(C)c(C)c2)c(=O)c2cc(F)c(N3CCCC(C)C3)cc21 (stereo not given)	-7%
COc1ccc(C(=O)N2CCc3ccc(C(=O)NCc4cccc(OC)c4)cc32)cc1	-6%
CCc1ccc(N2C(=O)CSC23C(=O)N(Cc2cccc(F)c2)c2ccccc23)cc1 (stereo not given)	-11%
Cn1nc(-c2cccs2)cc1[C@H]1CN2CC[C@H]1C[C@@H]2CNS(=O)(=O)c1ccccc1	i
O=C(NC1CCN(c2cnn(Cc3ccccc3)c(=O)c2)CC1)C1CCOCC1	-21%
COCCNS(=O)(=O)c1cc(C(=O)O)cc(-c2cccc3cccnc23)c1	-2%
Cc1nc(C)c(C(=O)N2CCC3(CC2)CCC(O)(CN(C)C)CC3)s1	-5%
O=C(CN1C(=O)NC2(CCCCC2)C1=O)N1CCN(c2ccccc2)CC1	18%
Cc1ccc2c(c1)N(CCCC(=O)N1CCc3c(nc4cc(-c5ccccc5)[nH]n4c3=O)C1)C(=O)CO2	3%[5.79 µM]
COc1cccc(C2CC(=O)Nc3cc4c(cc32)OCO4)c1OC(C)C (stereo not given)	12%
COc1cccc(NC(=O)Cn2c(=O)n(-c3ccc(Cl)cc3)c(=O)c3sc4ccccc4c32)c1	11µM*
SMILES	Pf Dd2 inh
O=C(CCN1Cc2ccccc2C1=O)N[C@H](c1cccs1)C1CC(O)C1 (stereo not given in full)	-3%
Cc1cnc(CN(C)C(=O)CC(c2ccccc2)c2ccc(Cl)cc2)[nH]1 (stereo not given)	8.9µM*
CNC(=O)C(C)(C)N1CCC[C@H]1C(=O)N(C)Cc1cccnc1	8%[44.1 µM]
CN1CCC(C(=O)N[C@@H]2CN(c3ncccn3)C[C@H]2CO)CC1	40%
Cc1cccc(C)c1NC(=O)Cn1cc(C(=O)c2ccco2)c2ccccc21	-17%
C[C@@H](NC(=O)Nc1cccnc1)c1onc(-c2ccc(F)cc2)c1C(=O)O	-21%[44.1 µM]
CN1CC(=O)N(C2CCNCC2)Cc2c(NCCc3cccc(F)c3)ncnc21	-17%
COc1ccc(-c2nc3cc(C)ccc3cc2CN2CCN(C)C(CCO)C2)cc1 (stereo not given)	10µM*
CCn1ccc(C(=O)N2CCC(C(=O)N3CCCCCCNC(=O)CC3)CC2)n1	24%
COc1cccc(CC(=O)N2CCC3(CC2)OC(=O)N(Cc2ccccc2F)C3(C)c2ccccc2)c1 (stereo not given)	-26%
CC(C)NC(=O)N1Cc2ccccc2OC2(CCN(C(=O)c3cccc4[nH]ccc34)CC2)C1	11µM*
CN(C)S(=O)(=O)N1CCC(N2C(=O)C3(CCCCC3)C2c2ccccc2)CC1 (stereo not given)	-21%
CCCCN1C(=O)c2[nH]nc(-c3ccccc3O)c2C1c1ccc(OCc2ccccc2)cc1 (stereo not given)	1.4µM*
COc1ccc(F)cc1-c1ccccc1CN	10µM*
CO[C@H]1C(=O)N(C2CCN(C(=O)c3cnn(C)c3)CC2)[C@H]1c1ccncc1	14%
CCC(Sc1nc2c(sc3ccccc32)c(=O)n1CCc1ccccc1)C(=O)N(CC)CC (stereo not given)	24%
Cc1cnn(CCC(=O)N2CCC(Oc3ccccc3)(C(=O)O)CC2)c1	-12%
COc1ccc(-c2[nH]ncc2CN2CCCCCNC(=O)[C@@H]3CCC[C@@H]32)cc1	i
CC1(C)[C@H](Cc2cc(COc3ccccc3)on2)C[C@@H]1NC(=O)C1CCCC1	i
Cc1cccc(NC(=O)Cn2c(-c3cnccn3)nc(C)c(CCO)c2=O)c1C	i
